From PubChem
LASV entry inh = qHTS for Inhibitors of binding or entry into cells for Lassa Virus; Lassa virus pseudotype entry inhibition, cell reporter; Potency, µM (top dose mostly 37.9 µM), for the others: top-dose activity change, negative = inhibition, most hits filed as inhibitors; 300,000 compounds, 1.2% hits; calls by dose curve; tested in HEK293 cells; also: potency is read from the fitted curve at half-maximal effect; nearly all actives have a fitted effect of over 50% in size
Marburg entry inh = qHTS for inhibitors of binding or entry into cells for Marburg Virus; Marburg virus pseudotyped entry inhibition, cell reporter; Potency, µM (doses to about 37.8 µM), for the others: at the highest dose activity change, negative = inhibition, hits mostly inhibitors; 300,000 compounds, 1.8% hits; calls by dose curve; tested in HEK293 cells; also: potency is read from the fitted curve at half-maximal effect
HCV inhibitor = qHTS Assay for Inhibitors of Hepatitis C Virus (HCV); Huh7.5.1 HCVcc-Cre infection, luciferase reporter, 44 h; Potency, µM (highest dose often 41.8 µM), for the others: at the top dose activity change, negative = inhibition, usual class: inhibitors; 340,000 compounds, 3.4% hits; AID 651820, 2012; active = well fitted inhibition curve with a large enough effect; inconclusive = small, poorly fitted or top-dose-only effect, or another doubt; inactive = no such curve, though single readings can be large or run the other way; also: potency is read from the fitted curve at half-maximal effect
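Whole-lifecycle infectious HCVcc-Cre system; cells 1,000/well, compound then virus (~0.5 moi) added 4 h after plating, 44 h culture. Luciferase read 15 sec following 15 min substrate incubation, room temp.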
HCMV inh = qHTS Assay for inhibitors of the human cytomegalovirus (HCMV); HFF cells, HCMV-luciferase reporter, 72 h; active compounds read low; activity change, negative = inhibition, % at 57.5 µM; 410,000 compounds, 4.5% hits; in the data active = activity change below about -60%; inconclusive = no clear call, values can overlap the other calls; inactive = above about -39%
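Cell-based, HFFs, 1000 cells/well, 16 h 37C; cpds in DMSO + HCMV-luc, MOI 1 PFU/cell; 72 h 37C; OneGlo luminescence after 5 min RT; norm. to buffer vs Salinomycin 10uM.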
FMDV antiviral = High Throughput Screening for Foot and Mouth Disease Virus Antivirals; FMDV antiviral cell-based qHTS; Potency, µM (highest dose often 57.9 µM), for inactives: at the highest dose activity change, negative = inhibition, actives largely listed as inhibitors; 410,000 compounds, 1.2% hits; calls by dose curve; tested in HEK293T cells; also: read-out not given here; potency is read from the fitted curve at half-maximal effect; nearly all actives have a fitted effect of over 45% in size
Active calls of the source: *; ! = repeats disagree; [ ] = remark or other dose. This is a sample that favours compounds with a hit; in the whole collection about 7.9% have one here. % is scaled to controls: 0 for no effect and ±100 for the full control effect.

Results for Cc1cc2c(cc1C)-c1nnnn1C(C)(C)C2 ?
LASV entry inh: 2%; Marburg entry inh: 28%; HCV inhibitor: inconclusive; HCMV inh: 1; FMDV antiviral: 0%

What do the screens show for `COc1cccc(/C=N/NC(=O)c2c(-c3ccccc3)noc2C)c1OC`?
LASV entry inh: -5%; Marburg entry inh: 4%; HCV inhibitor: 2%; HCMV inh: 32; FMDV antiviral: 0%

Results for CN(C)CC/C=C1\c2cc(F)ccc2CSc2ccccc21 ?
LASV entry inh: 16µM*; Marburg entry inh: inconclusive; HCV inhibitor: inconclusive; HCMV inh: 18; FMDV antiviral: inconclusive

How did CN(C)c1ccc2cc3c(c(S(=O)(=O)c4ccccc4)c2c1)CCC3 do in these assays?
HCMV inh: -10

What do the screens show for `CCC(C)(C)n1nnnc1C(c1cc2cc(C)ccc2[nH]c1=O)N1CCCc2ccccc21` (stereo not given)?
LASV entry inh: -2%; Marburg entry inh: -10%; HCV inhibitor: -2%; HCMV inh: -14; FMDV antiviral: -11%

What do the screens show for `COc1ccc(C2/C=C\CN(C(=O)CC(C)(C)C)CC(=O)N2Cc2ccc(F)cc2)cc1` (stereo not given)?
HCV inhibitor: 5µM*; HCMV inh: 1; FMDV antiviral: 23%

Results for Cc1ccc(N(CC(=O)NC2CCCC2)C(=O)c2ccc(C)s2)cc1 ?
LASV entry inh: 3%; Marburg entry inh: -17%; HCV inhibitor: 11µM*; HCMV inh: -5; FMDV antiviral: 1%

How did O=C(NCCCNc1ccc([N+](=O)[O-])cc1)C(F)(F)F do in these assays?
LASV entry inh: 1%; Marburg entry inh: inconclusive; HCV inhibitor: -1%; HCMV inh: 32; FMDV antiviral: -10%

How did O=C(Nc1ccc(-c2ccccc2)cc1)c1ccco1 do in these assays?
LASV entry inh: 0%[46.1 µM]; Marburg entry inh: inconclusive; HCV inhibitor: 6%; HCMV inh: -64*; FMDV antiviral: -6%

Results for COc1cccc2sc(Nc3nc4ccc(NC(C)=O)cc4s3)nc12 ?
LASV entry inh: inconclusive; Marburg entry inh: 7.3µM*; HCV inhibitor: 4.5µM*; HCMV inh: -83*; FMDV antiviral: -19%

Results for COc1ccc(-c2cc(C(C)=O)c(C)n2CCC(=O)NC2CCCCC2)cc1 ?
LASV entry inh: 5%[46.1 µM]; HCMV inh: 0; FMDV antiviral: 12%

How did N/C(=N\OC(=O)c1ccc(Cl)cc1Cl)c1ccc(Cl)cc1 do in these assays?
LASV entry inh: inconclusive; Marburg entry inh: inconclusive; HCV inhibitor: 5%; HCMV inh: inconclusive; FMDV antiviral: 0%

What do the screens show for `COC(=O)c1ccc(Nc2ncnc3c2cnn3-c2ccccc2)cc1`?
LASV entry inh: 20%[46.1 µM]; HCMV inh: -34; FMDV antiviral: -10%

Results for COc1ccc2oc(=O)c(C(=O)N3CCN(C(=O)c4ccccc4)CC3)cc2c1 ?
LASV entry inh: -3%[46.1 µM]; Marburg entry inh: -1%[46.1 µM]; HCV inhibitor: 6%; HCMV inh: -95*; FMDV antiviral: -17%

Results for CO[C@@]12[C@@H]3N[C@@H]3CN1C1=C(C(=O)C(N)=C(C)C1=O)[C@@H]2COC(N)=O ?
LASV entry inh: inconclusive; Marburg entry inh: inconclusive; HCV inhibitor: inconclusive; HCMV inh: -97*; FMDV antiviral: -4%

How did COc1cnc(-c2ccccn2)nc1Sc1ccccc1Cl do in these assays?
LASV entry inh: inconclusive; Marburg entry inh: -3%; HCV inhibitor: inconclusive; HCMV inh: -98*; FMDV antiviral: inconclusive

Results for c1cc2c(cc1-c1cnc3n1CCC3)OCCO2 ?
LASV entry inh: 17%; Marburg entry inh: 17%; HCV inhibitor: 10µM*; HCMV inh: inconclusive

Results for CCOC(=O)C1(c2ccccc2)CCN(CCC(C#N)(c2ccccc2)c2ccccc2)CC1 ?
HCV inhibitor: -58%; HCMV inh: -86*; FMDV antiviral: inconclusive

How did Cc1nc(-c2cccc(NC(=O)c3cccc(S(=O)(=O)N4CCCC4)c3)c2)cs1 do in these assays?
HCV inhibitor: 10µM*; HCMV inh: inconclusive; FMDV antiviral: inconclusive

How did Cc1ccc(NS(=O)(=O)c2ccc(C(=O)N3CCC3)cc2)cc1 do in these assays?
LASV entry inh: -27%; Marburg entry inh: -16%[46.1 µM]; HCV inhibitor: inconclusive; HCMV inh: -17; FMDV antiviral: 1%

What do the screens show for `Cc1cc(C)n(-c2ccc(NC(=O)C3CCN(Cc4cnc(C)s4)CC3)cc2)n1`?
LASV entry inh: -4%; Marburg entry inh: -4%; HCV inhibitor: -15%; HCMV inh: -60*; FMDV antiviral: -28%

Results for Cc1ccc(S(=O)(=O)N(C)C)cc1-n1c(SCC(=O)Nc2ccccc2)nc2ccccc2c1=O ?
LASV entry inh: inconclusive; Marburg entry inh: inconclusive; HCV inhibitor: inconclusive; HCMV inh: -72*; FMDV antiviral: -21%

What do the screens show for `CC(Nc1cc(C)cc(C)c1)=[N+](C)CCNS(=O)(=O)c1ccc(Cl)cc1`?
LASV entry inh: -12%[46.1 µM]; Marburg entry inh: 10µM*; HCV inhibitor: 1%; HCMV inh: 12; FMDV antiviral: -23%

What do the screens show for `COc1ccc(Cl)cc1C(=O)Nc1ccc(NC(=O)C(C)C)cc1`?
LASV entry inh: inconclusive; Marburg entry inh: -17%[46.1 µM]; HCV inhibitor: 4µM*; HCMV inh: inconclusive; FMDV antiviral: -27%

How did COCC(=O)N[C@H]1C=C[C@@H](CC(=O)NCc2ccccc2OC)O[C@@H]1CO do in these assays?
HCMV inh: 35; FMDV antiviral: -7%

What do the screens show for `Cn1c(-c2ccccc2)cnc1SCC(=O)N1CCCc2ccccc21`?
LASV entry inh: 7%; Marburg entry inh: 1%; HCV inhibitor: 0%; HCMV inh: inconclusive; FMDV antiviral: -8%
